{"source": "PubChem BioAssay (NCI)", "note": "Compounds without any hit were thinned out: in the full panel of roughly 79,000, 15% have a hit. Unmarked numbers belong to inactive results. Active and inactive are the calls of the source. No stated cut-off is given here; in the data, active means growth inhibition above about 70%; inactive means the rest. Residues, ends and D or L forms follow the SMILES beside them. *: point of attachment. Fmoc = O=C(OCC1c2ccccc2-c2ccccc21)*; Boc = CC(C)(C)OC(=O)*", "data": [{"test": "NCI Yeast Anticancer Drug Screen. Data for the mec2-1 strain (AID 157)", "details": "S. cerevisiae mec2-1 strain, at 11.0 µM, hits give high values", "outline": "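Using mec2-1 yeast: add compound, measure growth, express inhibition versus vehicle-treated cultures.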", "values": [{"smiles": "CC(C)C(=O)CC(Sc1ccc(N)cc1)c1ccccc1", "note": "(stereo unspecified)", "growth inhibition": "10%"}, {"smiles": "CC(C)OP(=O)(OC(C)C)/C(Cl)=N/Nc1ccc([N+](=O)[O-])cc1", "growth inhibition": "52%"}, {"smiles": "O=[N+]([O-])c1cc(Cl)ccc1S(=O)(=O)c1ccc(Cl)cc1[N+](=O)[O-]", "growth inhibition": "20%"}, {"smiles": "CCCCCCNCCCNc1c2cc(OC)ccc2nc2cccc([N+](=O)[O-])c12", "growth inhibition": "73% (active)"}, {"smiles": "N#CCC(=O)N/N=C(\\c1ccccc1)C(c1ccccc1)C1(O)C(=O)Nc2c(Cl)ccc(Cl)c21", "note": "(stereo unspecified)", "growth inhibition": "4%"}, {"smiles": "CN(C)CCNCCCNc1c2ccccc2nc2cccc([N+](=O)[O-])c12", "growth inhibition": "50%"}, {"smiles": "CCC[CH2][Ge]([CH2]CCC)([CH2]CCC)[O]C(=O)C(O)c1ccccc1", "note": "(stereo unspecified)", "growth inhibition": "17%"}, {"smiles": "COc1ccc(-c2cc(-c3cc(C)cc(Cl)c3O)nc3[nH]c(=S)[nH]c(=S)c23)cc1", "growth inhibition": "-2%"}, {"smiles": "O=[N+]([O-])c1ccc(/C=C\\c2ccc3c(c2)OCO3)c([N+](=O)[O-])c1", "growth inhibition": "3%"}, {"smiles": "O=C1c2ccccc2N2OC3(N4CCCC4)CCCCC3C12c1ccccc1", "note": "(stereo unspecified)", "growth inhibition": "-25%"}, {"smiles": "CC(C)OC(=O)NNc1cc(Cl)ccc1Cl", "growth inhibition": "34%"}, {"smiles": "Cc1oc2ccccc2c(=O)c1Cn1nnc2ccccc21", "growth inhibition": "-2%"}, {"smiles": "CC1(C)OC(=O)C(=Cc2ccc([N+](=O)[O-])s2)C(=O)O1", "growth inhibition": "-23%"}, {"smiles": "CCN(CC)CCCNc1ccc([N+](=O)[O-])c2nc3ccc(OC)cc3c(NCCCN(CC)CC)c12", "growth inhibition": "-2%"}, {"smiles": "COc1cccc(/C=C2\\S/C(=N/Nc3nc(-c4ccc([N+](=O)[O-])cc4)cs3)NC2=O)c1O", "growth inhibition": "39%"}, {"smiles": "OC(Cc1cccc2ccccc12)CN1CCC(c2ccccc2)CC1", "note": "(stereo unspecified)", "growth inhibition": "50%"}, {"smiles": "C1=CCN([B-](c2ccccc2)[C+]2CCCCC2)C=C1", "growth inhibition": "4%"}, {"smiles": "O=[N+]([O-])c1cc[n+]([O-])c(Cl)c1", "growth inhibition": "26%"}, {"smiles": "CCCNC(=O)OCc1c(COC(=O)NCCC)c(-c2ccc(Cl)c(Cl)c2)n2c1CCC2", "growth inhibition": "-31%"}, {"smiles": "CC1(C)CC(=O)C(C(=O)Nc2cccs2)=C(O)C1", "growth inhibition": "20%"}, {"smiles": "O=C(NO)c1coc2ccccc2c1=O", "growth inhibition": "-1%"}, {"smiles": "COc1ccc(C(C)c2cc3c(cc2OCC(C)=O)OCO3)cc1", "note": "(stereo unspecified)", "growth inhibition": "0%"}, {"smiles": "CCS(=O)(=O)Nc1ccc(Nc2c3ccccc3nc3ccccc23)c(OC)c1", "growth inhibition": "7%"}, {"smiles": "O=S(=O)(c1ccccc1)N1CN2CN(C1)CN(S(=O)(=O)c1ccccc1)C2", "growth inhibition": "-19%"}, {"smiles": "CC1=NN(C(=O)c2ccccc2O)C(=O)/C1=C/c1ccco1", "growth inhibition": "75% (active)"}, {"smiles": "O=C1C=C(Br)C(=O)c2ccccc21", "growth inhibition": "97% (active)"}, {"smiles": "C[N+](C)([O-])CCCNc1c2ccccc2nc2cccc([N+](=O)[O-])c12", "growth inhibition": "93% (active)"}, {"smiles": "Cc1cccc2c(NCCCN(C)C)c3c([N+](=O)[O-])ccc(C)c3nc12", "growth inhibition": "96% (active)"}, {"smiles": "OC1(c2ccccc2)C2CC=CC2C1(c1ccccc1)c1ccccc1", "note": "(stereo unspecified)", "growth inhibition": "-6%"}, {"smiles": "C[n+]1c(-c2ccc(/C=N/NC(=O)c3ccc(C(=O)N/N=C/c4ccc(-c5cn6ccccc6[n+]5C)cc4)cc3)cc2)cn2ccccc21", "growth inhibition": "23%"}, {"smiles": "CCN(CC)CCC(=O)Nc1ccc2sc3ccccc3c(=O)c2n1", "growth inhibition": "13%"}, {"smiles": "O=[N+]([O-])c1ccc2nc(=S)[nH]n2c1", "growth inhibition": "-5%"}, {"smiles": "O=C(c1ccccc1)[C@H]1Nc2ccc(Cl)cc2[C@H]2OCCC[C@@H]12", "growth inhibition": "-25%"}, {"smiles": "COc1cc([N+](=O)[O-])c2ncccc2c1Br", "growth inhibition": "5%"}, {"smiles": "O=S(=O)(c1cccc(C(F)(F)F)c1)N1c2ccccc2-n2cccc2C1c1cccnc1", "note": "(stereo unspecified)", "growth inhibition": "56%"}, {"smiles": "CC(C)(C)OC(=O)NCCCCC(NC(=O)C(Cc1c[nH]c2ccccc12)NC(=O)OCC1c2ccccc2-c2ccccc21)C(=O)O", "note": "(stereo unspecified) (Fmoc-Trp-Lys(Boc)-OH; configuration not given here)", "growth inhibition": "-4%"}]}]}
